In the library only some 3.1% were active in any assay of this set; here they are far more common.
Tau fibril FP = inhibitors of human tau fibril formation; P10636; K18 P301L tau heparin fibrillization, Alexa594 FP, 6 h; Potency, µM (top dose mostly 57.7 µM), inactives show at the top dose activity, negative = inhibition, usual class: inhibitors; actives 0.39% (n = 280,000); note: nearly all actives have a fitted effect of over 55% in size
Target sequence (P10636 561-689 P618L limits assumed): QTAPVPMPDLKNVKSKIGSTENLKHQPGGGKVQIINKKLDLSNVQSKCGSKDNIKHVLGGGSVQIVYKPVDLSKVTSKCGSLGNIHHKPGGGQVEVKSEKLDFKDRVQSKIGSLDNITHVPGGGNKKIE
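Compound effects on tau fibrillization are measured by Alexa 594 fluorescence polarization (ex 555, em 632 nm). K18 P301L tau is used at 15 uM with 0.24 uM labeled tracer, and 20 uM heparin induces aggregation over 6 hr at 37 C.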
TR SRC2 fluor cs = alters Texas Red total fluorescence, flagging assay interference | TRb/SRC2 Texas Red total fluorescence interference | Potency, µM (highest dose often 106 µM), inactives show at the top dose fluorescence change, negative = quenching | actives 0.29% (n = 280,000) | AID 1479; active = well fitted curve in either direction with a large enough effect; inconclusive = small, poorly fitted or top-dose-only effect
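Human TRb ligand-binding domain at 0.6 uM with 20 nM Texas Red SRC2 peptide in Tris buffer containing 1 uM T3 and 5% DMSO, incubated with compound 5 h at ambient temperature. Total fluorescence (555/632 nm) calculated as parallel + 2 × perpendicular.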
Tau fibril ThT = tau fibrillization inhibition (ThT binding); actives 2.1% (n = 270,000); P10636; Potency, µM (titrated, usually from 57.4 µM), for the others: at the highest dose activity, negative = inhibition, hits mostly inhibitors; AID 1460; recombinant tau K18 P301L, heparin-induced fibrillization, ThT fluorescence; note: nearly all actives have a fitted effect of over 55% in size
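Tau K18 P301L fragment (15 uM unlabeled plus 0.24 uM Alexa 594-labeled) in 100 mM sodium acetate pH 7 with compound, fibrillization induced by 20 uM heparin for 6 hr at 37 C. Thioflavin T (30 uM) added, fluorescence read after 1 hr (ex 450, em 510 nm).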
TRb SRC2 PPI = disrupts binding of human TR beta to SRC2; TRbeta-SRC2 peptide binding, fluorescence polarization; receptor liganded with 1 µM T3; Potency, µM (doses to about 106 µM), for the others: at the highest dose activity change, negative = inhibition, actives largely listed as inhibitors; actives 0.065% (n = 280,000); AID 1469;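 note: plate controls were bound peptide for no effect and peptide without receptor for full effect; nearly all actives have a fitted effect of over 50% in size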
Target sequence (P10828 whole entry, looked up): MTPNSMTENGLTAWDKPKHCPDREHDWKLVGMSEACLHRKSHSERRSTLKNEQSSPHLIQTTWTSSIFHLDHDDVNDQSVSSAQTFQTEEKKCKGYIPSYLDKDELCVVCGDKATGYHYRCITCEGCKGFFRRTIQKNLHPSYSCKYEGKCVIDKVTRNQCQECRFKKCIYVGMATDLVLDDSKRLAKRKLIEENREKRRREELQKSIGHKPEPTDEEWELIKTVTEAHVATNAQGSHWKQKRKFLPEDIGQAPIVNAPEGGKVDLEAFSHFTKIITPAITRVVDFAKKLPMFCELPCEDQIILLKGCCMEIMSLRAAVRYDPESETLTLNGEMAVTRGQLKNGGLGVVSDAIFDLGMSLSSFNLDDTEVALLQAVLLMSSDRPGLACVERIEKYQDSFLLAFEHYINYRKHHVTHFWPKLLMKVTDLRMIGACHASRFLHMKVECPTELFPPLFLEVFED
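Polarization signal, normalized between peptide-alone and full complex controls, measured compound effects on T3-liganded human TRb LBD (0.6 uM) binding 20 nM Texas Red SRC2 peptide after 5 hr.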
Tau fluor cs = counter-screen for tau fibril formation inhibitors. actives 0.93% (n = 280,000). AID 1463. Potency, µM (highest dose often 57.7 µM), for inactives: top-dose activity change, negative = decrease. tau K18 P301L Alexa594 fluorescence, heparin fibrillization; note: nearly all actives have a fitted effect of over 55% in size
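Human tau K18 P301L (15 uM unlabeled, 0.24 uM Alexa 594-labeled) in 100 mM sodium acetate pH 7 with 20 uM heparin, 6 hr at 37 C. ThT 30 uM added, 1 hr ambient; Alexa 594 FP and total fluorescence read at 555/632 nm.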
* = called active by the depositor; [ ] = dose if it differs, or a comment. Unless noted, calls come from the whole dose curve; as a rule, active = well fitted curve in the direction sought with a large enough effect; inconclusive = small, poorly fitted or top-dose-only effect, or another doubt; inactive = no such curve, though single readings can be large; an effect the other way counts as inactive or inconclusive. Unless noted, % is set by controls: 0 for no effect and ±100 for the full control effect; potency is the fitted concentration of half-maximal effect.

Screening CCCCCCC(=O)Nc1nc(C)c(-c2csc(Nc3cc(Cl)ccc3C)n2)s1 returned Tau fibril FP 11%, TR SRC2 fluor cs -3%, Tau fibril ThT inconclusive, TRb SRC2 PPI -1% and Tau fluor cs inconclusive.
CCN(C(=O)COC(=O)c1ccc(Cl)nc1)C1CCS(=O)(=O)C1 (configuration not stated) was read as Tau fibril FP -3%, TR SRC2 fluor cs 0%, Tau fibril ThT -3%, TRb SRC2 PPI 0% and Tau fluor cs -4%.
For O=C(N/N=C/c1c[nH]c2ccccc12)c1[nH]c2ccc(Br)cc2c1-c1ccccc1 the results were Tau fibril FP -13%, TR SRC2 fluor cs 7%, Tau fibril ThT inconclusive, TRb SRC2 PPI -9% and Tau fluor cs 4µM*[quencher].
`COn1c2c(c3c4no[n+]([O-])c4ccc31)CCCC2` gave Tau fibril FP 2%, TR SRC2 fluor cs 0%, Tau fibril ThT inconclusive, TRb SRC2 PPI 10% and Tau fluor cs -17%.
Screening O=C(NNc1ccccc1[N+](=O)[O-])Nc1ccc(Cl)c(Cl)c1 returned Tau fibril FP inconclusive, TR SRC2 fluor cs -3%, Tau fibril ThT 16µM*, TRb SRC2 PPI -1% and Tau fluor cs 16µM*[quencher].
`Cc1ccc(/C=c2\sc3nc(-c4ccccc4Br)nn3c2=O)o1` gave Tau fibril FP inconclusive, TR SRC2 fluor cs -13%, Tau fibril ThT 28µM*, TRb SRC2 PPI 2% and Tau fluor cs -28%.
`O=C(N/N=C/c1c[nH]c2ccccc12)c1ccc2c(c1)OCCO2` gave Tau fibril FP 5%, TR SRC2 fluor cs -4%, Tau fibril ThT inconclusive, TRb SRC2 PPI -7% and Tau fluor cs inconclusive.
`COc1ccc(/C=N/Nc2nc(C)c([N+](=O)[O-])c(N(C)c3ccccc3)n2)cc1OC` gave Tau fibril FP 0%, TR SRC2 fluor cs -5%, Tau fibril ThT inconclusive, TRb SRC2 PPI -1% and Tau fluor cs -19%.
CN(C(=O)c1c[nH]c2ccc(S(=O)(=O)Nc3cccc(C(F)(F)F)c3)cc2c1=O)C1CCCCC1 was read as Tau fibril FP 2%, TR SRC2 fluor cs -3%, Tau fibril ThT -7%, TRb SRC2 PPI -3% and Tau fluor cs -28%.
Cc1ccc(N/C=C/C(=O)c2ccco2)c(O)c1 was read as Tau fibril FP 2%, TR SRC2 fluor cs -1%, Tau fibril ThT 3.5µM*, TRb SRC2 PPI 1% and Tau fluor cs -23%.
Nc1nc(-c2ccccc2)c(N=Nc2cccc3ccccc23)s1 was read as Tau fibril FP 18µM*, TR SRC2 fluor cs -6%, Tau fibril ThT 2.8µM*, TRb SRC2 PPI 8% and Tau fluor cs 3.2µM*[quencher].
For CC1(C(=O)O)NCCc2cc(O)c(O)cc21 (configuration not stated) the results were Tau fibril FP inconclusive, TR SRC2 fluor cs -4%, Tau fibril ThT 20µM*, TRb SRC2 PPI 4% and Tau fluor cs -16%.
`CCOc1ccc(NC(=O)Cn2sc3nc(C)cc(C)c3c2=O)cc1` gave Tau fibril FP 20µM*, TR SRC2 fluor cs -5%, Tau fibril ThT 13µM*, TRb SRC2 PPI -3% and Tau fluor cs -25%.
Screening COc1cc(C2NC(=S)NC(C)=C2C(=O)Nc2cc(C)cc(C)c2)ccc1O (configuration not stated) returned Tau fibril FP 5%, TR SRC2 fluor cs -1%, Tau fibril ThT -19%, TRb SRC2 PPI -4% and Tau fluor cs -24%.
`CCn1cnc2cc(NCc3ccc(N(C)C)cc3)ccc21` gave Tau fibril FP 6%, TR SRC2 fluor cs -6%, Tau fibril ThT inconclusive, TRb SRC2 PPI 1% and Tau fluor cs 11µM*[quencher].
CC1(C)CC(=O)C(Sc2ccccc2[N+](=O)[O-])=C(O)C1 was read as Tau fibril FP -4%, TR SRC2 fluor cs -1%, Tau fibril ThT -15%, TRb SRC2 PPI 1% and Tau fluor cs -3%.
Screening O=C(Nc1ccc(Br)cc1)C1CCN(c2ncccn2)CC1 returned Tau fibril FP 1%, TR SRC2 fluor cs -1%, Tau fibril ThT -1%, TRb SRC2 PPI 6% and Tau fluor cs -7%.
`COc1cc2c(cc1NC(=S)Nc1cccc(C(F)(F)F)c1)oc1ccccc12` gave Tau fibril FP inconclusive, TR SRC2 fluor cs -1%, Tau fibril ThT inconclusive, TRb SRC2 PPI 2% and Tau fluor cs 13µM*[quencher].
`CCCCCC/C(C)=C1/SC(=S)NC1=O` gave Tau fibril FP 0%, TR SRC2 fluor cs -2%, Tau fibril ThT -20%, TRb SRC2 PPI -6% and Tau fluor cs -14%.
Screening O=C(NN1C(=O)/C(=C\c2ccc(O)c([N+](=O)[O-])c2)SC1=S)c1ccccc1Cl returned Tau fibril FP 14%, TR SRC2 fluor cs -7%, Tau fibril ThT 3.2µM*, TRb SRC2 PPI 6% and Tau fluor cs inconclusive.
CC(C)N(Cc1ccccc1)C(=O)c1nc(-c2ccc(Cl)cc2)n2c1CCCCC2 was read as Tau fibril FP -7%, TR SRC2 fluor cs 14µM*[quencher], Tau fibril ThT -2%, TRb SRC2 PPI -12% and Tau fluor cs 2%.
For C=CC[C@@H]1C=C[C@H](O/N=C2\c3cc(OC)ccc3O[C@H](c3cccc(OC)c3)[C@H]2O)[C@H](CO)O1 the results were Tau fibril FP -7%[11.6 µM], TR SRC2 fluor cs -54%[11.2 µM], Tau fibril ThT -5%[11.5 µM], TRb SRC2 PPI -14%[11.2 µM] and Tau fluor cs -9%[11.6 µM].
`CCOc1ccc(C(=O)/C=C/c2cn(CN3CCN(C)CC3)c3ccccc23)cc1` gave Tau fibril FP 5%, TR SRC2 fluor cs -5%, Tau fibril ThT inconclusive, TRb SRC2 PPI 4% and Tau fluor cs 13µM*[quencher].
`CSc1nc(NCCOCCO)c2sc3nc(-c4ccco4)c4c(c3c2n1)CCC4` gave Tau fibril FP -8%, TR SRC2 fluor cs inconclusive, Tau fibril ThT inconclusive, TRb SRC2 PPI 8% and Tau fluor cs -8%.
Screening CSc1nc2ccc(S(=O)(=O)N3CCCCC3)cc2s1 returned Tau fibril FP -13%, TR SRC2 fluor cs -3%, Tau fibril ThT -6%, TRb SRC2 PPI -6% and Tau fluor cs -13%.
Screening CCOC(=O)c1ccc(NC(=O)Nc2cc3c(cc2N2CCCC2)n(C)c(=O)n3C)cc1 returned Tau fibril FP 12%, TR SRC2 fluor cs -1%, Tau fibril ThT inconclusive, TRb SRC2 PPI -5% and Tau fluor cs 14µM*[quencher].
Screening CS(=O)(=O)N1CCc2cc(C(=O)Nc3ccc(Cl)c(C(F)(F)F)c3)ccc21 returned Tau fibril FP 20µM*, TR SRC2 fluor cs 1%, Tau fibril ThT 17%, TRb SRC2 PPI 3% and Tau fluor cs inconclusive.
Screening Oc1[nH]c2ccccc2c1N=NC(=S)NCCc1ccccc1 returned Tau fibril FP inconclusive, TR SRC2 fluor cs -5%, Tau fibril ThT 14µM*, TRb SRC2 PPI -8% and Tau fluor cs 13µM*[quencher].
`COc1ccc(NC(=O)Cn2nc(SC)c(S(=O)(=O)c3ccc(C)cc3)c2N)cc1OC` gave Tau fibril FP -13%, TR SRC2 fluor cs -2%, Tau fibril ThT -4%, TRb SRC2 PPI -6% and Tau fluor cs -28%.
S=C(Nc1ccc2nsnc2c1)N1CCCC1 was read as Tau fibril FP inconclusive, TR SRC2 fluor cs -8%, Tau fibril ThT 25µM*, TRb SRC2 PPI inconclusive and Tau fluor cs -19%.

High-throughput results deposited in PubChem by National Center for Advancing Translational Sciences (NCATS).
